Some test systems named below: NCI-H23 lung; NCI-H226 lung; NCI-H322M lung; HOP-62 NSCLC; NCI-H460 lung; HOP-92 NSCLC; NCI-H522 lung; A549/ATCC NSCLC; 786-0 renal; COLO 205 colon.
Common to all, as to experiment: NCI-60 one-dose screen, 48 h (100 = growth as untreated, 0 = no growth, -100 = all killed)
What all share (conditions): 10 µM

Compounds without any hit were thinned out: in the full panel of roughly 83,000, 20% have a hit.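 The endpoint reported here, percent growth, reads 100 for growth as untreated, 0 for no net growth and -100 for all cells dead.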 Values without a mark were called inactive. Calls of active or inactive are those of the source. Rule for the calls: active = growth percent below 10; inactive = the rest.

In the case of `Cn1c(=O)c2[nH]c(C(O)c3ccc(Cl)cc3)nc2n(C)c1=O` (centres undefined), the growth was 98.8% in the assay with NCI-H23 lung; 103% with NCI-H226 lung; 111% in the assay on NCI-H322M lung; 94.7% in the assay with HOP-62 NSCLC; 100% in the assay with NCI-H460 lung; 76.1% with HOP-92 NSCLC. In addition, the growth in the assay with NCI-H522 lung was 96.7%; with A549/ATCC NSCLC it was 96.3%; in the assay with 786-0 renal it was 98.6%; in the assay with COLO 205 colon it was 102%.
As to `CCc1ccc(-c2nnc(COc3ccc(-c4nc5ccccc5[nH]4)cc3OC)o2)cc1`, the growth is 72.4% in the assay on NCI-H23 lung; 81.4% in the assay on NCI-H226 lung; 96.9% in the assay on NCI-H322M lung; 83.2% in the assay with HOP-62 NSCLC; 45.5% in the assay on NCI-H460 lung; 79% in the assay with HOP-92 NSCLC. The growth with NCI-H522 lung was 91.6%; in the assay with A549/ATCC NSCLC, 60.3%; in the assay on 786-0 renal, 22.3%.
`COc1ccc(/C(=C/c2cc(OC)c(OC)cc2[N+](=O)[O-])C(=O)O)cc1`: the growth in the assay on NCI-H23 lung was 103%; in the assay with NCI-H226 lung it was 101%; with NCI-H322M lung it was 118%; in the assay with HOP-62 NSCLC it was 94.1%; in the assay with NCI-H460 lung it was 110%; with HOP-92 NSCLC, 97.2%. Also, the growth was 107% with NCI-H522 lung, 108% in the assay on A549/ATCC NSCLC and 106% with 786-0 renal.
`C[C@]12CC[C@H]3[C@@H](CC=C4C[C@@H](O)CC[C@@]43C)[C@@H]1CC[C@@H]2C(=O)C/C=N/O`: the growth in the assay with NCI-H23 lung was 86.6%; in the assay with NCI-H226 lung, 107%; with NCI-H322M lung, 88.5%; with HOP-62 NSCLC, 76.8%; with NCI-H460 lung, 97.9%; in the assay on HOP-92 NSCLC, 54.9%. The growth with NCI-H522 lung was 79.4%; in the assay on A549/ATCC NSCLC, 89.5%; in the assay on 786-0 renal, 90.8%.
Regarding `Nc1ccn([C@@H]2O[C@H](COP(=O)(O)O[C@@H]3C[C@H](n4cc(F)c(=O)[nH]c4=O)O[C@@H]3COP(=O)(O)O[C@@H]3C[C@H](n4cc(F)c(=O)[nH]c4=O)O[C@@H]3COP(=O)(O)O[C@@H]3C[C@H](n4cc(F)c(=O)[nH]c4=O)O[C@@H]3COP(=O)(O)O[C@@H]3C[C@H](n4cc(F)c(=O)[nH]c4=O)O[C@@H]3COP(=O)(O)O[C@@H]3C[C@H](n4cc(F)c(=O)[nH]c4=O)O[C@@H]3COP(=O)(O)O[C@@H]3C[C@H](n4cc(F)c(=O)[nH]c4=O)O[C@@H]3COP(=O)(O)O[C@@H]3C[C@H](n4cc(F)c(=O)[nH]c4=O)O[C@@H]3COP(=O)(O)O[C@@H]3C[C@H](n4cc(F)c(=O)[nH]c4=O)O[C@@H]3COP(=O)(O)O[C@@H]3C[C@H](n4cc(F)c(=O)[nH]c4=O)O[C@@H]3COP(=O)(O)O[C@@H]3C[C@H](n4cc(F)c(=O)[nH]c4=O)O[C@@H]3COP(=O)(O)OCCOCCOCCOCCOCCOCCO)[C@H](O)C2O)c(=O)n1` (some centres undefined), the growth is 33.2% in the assay with NCI-H23 lung; 72.7% with NCI-H226 lung; 83.5% with NCI-H322M lung; 30% in the assay on HOP-62 NSCLC; 6.31% (active) in the assay with NCI-H460 lung; 71% with HOP-92 NSCLC. In addition, the growth in the assay with NCI-H522 lung is 45%; with A549/ATCC NSCLC it was 11.7%; in the assay on 786-0 renal, 28.2%; in the assay with COLO 205 colon, 36.9%.
For the molecule `O=c1ccc2nc(-c3ccccc3)nn(-c3ccccc3)c-2c1`, the growth is 54.4% in the assay with NCI-H23 lung; 68.1% in the assay on NCI-H226 lung; 88.2% in the assay with NCI-H322M lung; 69.5% in the assay with HOP-62 NSCLC; 81.4% in the assay with NCI-H460 lung; -33% (active) in the assay on HOP-92 NSCLC. Besides, the figures for the growth in the assay with NCI-H522 lung, with A549/ATCC NSCLC and in the assay with 786-0 renal were -90.5% (active), 73.7% and 48.6%, respectively.
`COc1cccc(-c2nnc(COc3ccc(-c4nc5ccccc5[nH]4)cc3OC)o2)c1`: the growth with NCI-H23 lung was 92.7%; in the assay on NCI-H226 lung, 105%; with NCI-H322M lung, 97.6%; with HOP-62 NSCLC, 108%; in the assay on NCI-H460 lung it was 96.5%; with HOP-92 NSCLC, 93.8%. For the same molecule, the growth in the assay with NCI-H522 lung is 96.7%; with A549/ATCC NSCLC, 97.1%; in the assay on 786-0 renal it was 96.2%; with COLO 205 colon, 85.4%.
Consider `CCN(CC)c1ccc(/C=C/C2=[N+](C)c3ccccc3C2(C)C)c(C)c1`, for which the growth with NCI-H23 lung is 11.1%; with NCI-H226 lung it was 17.7%; with NCI-H322M lung it was 27.6%; in the assay on HOP-62 NSCLC it was 5.39% (active); with NCI-H460 lung, 2.94% (active); with HOP-92 NSCLC it was -19.5% (active). For the same molecule, the growth was -14.4% (active) with NCI-H522 lung, 9.85% (active) in the assay on A549/ATCC NSCLC and 13.1% with 786-0 renal.
For `Cc1ccc(C)c(S(=O)(=O)NC2c3ccccc3Oc3ccccc32)c1`, the growth in the assay with NCI-H23 lung was 98%; with NCI-H226 lung, 90.3%; in the assay with NCI-H322M lung it was 88.3%; in the assay on HOP-62 NSCLC it was 96.1%; in the assay on NCI-H460 lung it was 105%; in the assay with HOP-92 NSCLC, 59.6%. The growth is 31.6% with NCI-H522 lung, 96.7% in the assay with A549/ATCC NSCLC and 88% in the assay with 786-0 renal.
With `COc1cc(C2CC(=O)Nc3c2c(C)nn3-c2nc3ccccc3[nH]2)cc(OC)c1O` (centres undefined), the growth was 36.8% in the assay with NCI-H23 lung; 66% in the assay on NCI-H226 lung; 80.4% in the assay on NCI-H322M lung; 88.6% with HOP-62 NSCLC; 36.2% in the assay with NCI-H460 lung; 32% in the assay with HOP-92 NSCLC. Moreover, the growth is 64.8% with NCI-H522 lung, 40.1% with A549/ATCC NSCLC, 53.1% with 786-0 renal and 106% in the assay on COLO 205 colon.
Consider `Nc1nc(SCC#CCCl)c2[nH]cnc2n1`, for which the growth was 66.2% in the assay with NCI-H23 lung; 65.1% in the assay with NCI-H226 lung; 62.7% in the assay with NCI-H322M lung; 94.2% in the assay on HOP-62 NSCLC; 29% with NCI-H460 lung; 39.9% with HOP-92 NSCLC. The growth is 20.1% in the assay on NCI-H522 lung, 54.5% in the assay on A549/ATCC NSCLC, 41.5% with 786-0 renal and 47.7% with COLO 205 colon.
With `CCOc1nc(-c2ccccc2)cc2c(O)c(C(=O)N/N=C/c3ccc(OC)cc3)[nH]c(=O)c12`, the growth is 97.9% in the assay with NCI-H23 lung; 109% in the assay with NCI-H226 lung; 124% in the assay with NCI-H322M lung; 105% in the assay with HOP-62 NSCLC; 101% with NCI-H460 lung; 74.6% in the assay with HOP-92 NSCLC. For the same molecule, the growth in the assay with NCI-H522 lung was 83.1%; in the assay on A549/ATCC NSCLC, 110%; in the assay with 786-0 renal, 116%; in the assay on COLO 205 colon, 87.7%.
As to `COc1cc(CSc2nc3ccc(Cl)cc3c(=O)n2Cc2ccccc2)cc(OC)c1OC`, the growth with NCI-H23 lung was 25%; in the assay on NCI-H226 lung it was 47.9%; with NCI-H322M lung, 47.5%; in the assay on HOP-62 NSCLC it was 37.7%; in the assay on NCI-H460 lung, 20.5%; in the assay with HOP-92 NSCLC, 71.3%. Moreover, the growth with NCI-H522 lung was -0.0842% (active); in the assay on A549/ATCC NSCLC, 42.2%; in the assay on 786-0 renal it was 43.4%; in the assay on COLO 205 colon, -37.8% (active).

Source of the values: PubChem BioAssay (NCI).
